Screening results: PubChem BioAssay, several laboratories
An excerpt weighted towards active compounds, which were near 27% of everything screened.
CYP2C9 inhib – blockers of cytochrome P450 2C9 activity – biochemical, luminescence, ADME assay, primary screen. P11712. CYP2C9 Supersomes, luciferin-H conversion. inhibition, % at 5 µM. 20% of 96,000 active;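 active = blocking of liver enzyme CYP2C9 beyond about 50% at 5 µM, limit read from the data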
CYP2C19 activ – human CYP2C19 activators, primary screen, biochemical, luminescence | Cytochrome P450 2C19 (Homo sapiens), P33261 | recombinant CYP2C19, luciferin-H EGE luminescence; hits give high values; 0 = fully inhibited enzyme, 1 = untreated enzyme | activation factor at 5 µM | 96,000 tested, under 10 active;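 active = activation factor of at least 2 at 5 µM in the primary screen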
Cav32 inh – Cav3.2 calcium influx blockers – cell-based, Fluo-4 calcium fluorescence, FDSS, MLSMR library, primary screen. 4% of 100,000 active. AID 449739, 2010. B-score at 10 µM. Cav3.2-expressing cells; hits give low values;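 active = single-dose well whose peak fluorescence ratio is a statistical outlier from its plate by either plate-standardised score or position-corrected B-score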
CYP2C9 act – human CYP2C9 activators, primary screen, biochemical, luminescence; recombinant CYP2C9, luciferin-H conversion; hits give high values; factor 1 = untreated enzyme, 0 = blocked; activation factor at 5 µM; 1.4% of 96,000 active; AID 1024, 2008;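 active = activation factor of 2 or more for CYP2C9 at a 5 µM dose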
CYP2C19 inh – blockers of cytochrome P450 2C19 activity – biochemical, luminescence, ADME assay, primary screen. P33261. CYP2C19 Supersomes, luciferin-H EGE luminescence, 30 min. inhibition, % at 5 µM. 21% of 96,000 active;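 active = CYP2C19 inhibition above a set limit at 5 µM in the primary screen, cut at about 50% in these data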
Hits are given with their value; . = inactive; / = no result shown.

SMILES	CYP2C9 inhib	CYP2C19 activ	Cav32 inh	CYP2C9 act	CYP2C19 inh
O=c1oc2ccccc2c(Nc2ccccc2)c1[N+](=O)[O-]	/	/	.	/	/
CCc1ccc(NC(=O)CCNS(=O)(=O)c2cccc3nonc23)cc1	55.1	.	.	.	.
O=C(C1CC1)N1CCC(C(O)(c2ccccc2)c2ccccc2)CC1	61	.	.	.	90
Cc1cc(Cl)c(S(=O)(=O)N2CCN(c3ccc(F)cc3)CC2)cc1OCC(=O)NC1CCCCC1	96	.	-5.2	.	83
Nc1cccc(Cl)c1N1CCOCC1	.	.	.	.	.
CCn1c(-c2ccc(F)cc2)cnc1SCC(=O)N1CCCCC1C (stereo not drawn)	.	.	.	.	63
C/C(Cl)=C/CN1C(=O)C2C3C=CC(C3)C2C1=O (stereo not drawn)	.	.	.	.	73
CC(=O)Nc1ccc(C(=O)n2cnc3cc(C)c(C)cc32)cc1	.	.	.	.	.
COc1ccc(S(=O)(=O)N(CCc2ccccc2)CC(=O)N2CCOCC2)cc1	.	.	.	.	.
Cc1ccc(CC(=O)N2CC(C)OC(C)C2)cc1 (stereo not drawn)	.	.	.	.	.
CCc1ccccc1NC(=O)Cn1nc(C(F)(F)F)c2c1CCC2	/	/	.	/	/
CCc1nccn1S(=O)(=O)c1cc(Br)ccc1OC	.	.	.	.	97
COC(=O)C1=C(C(=O)OC)[C@@H]2N(C)c3ccccc3[C@@]23C[C@@H](CO)N=C3N1	/	/	.	/	/
CCCC(=O)Nc1ccc(Br)c(Cl)c1	.	.	/	.	60
O=C(c1cc2c(s1)CCCCC2)N1CCN(c2ncccn2)CC1	92.0	.	.	.	69.2
CC(C)NC(=O)c1onc(CSc2ccccc2)c1C(=O)O	.	.	.	.	.
COc1ccnc(Oc2ccc(F)cc2)c1C(=O)N/C=N/OCc1c(Cl)cccc1Cl	74.6	.	.	.	52.5
Cc1ccc(-c2noc(C3CCCN(S(=O)(=O)c4ccc(S(=O)(=O)N(C)C)cc4)C3)n2)o1 (stereo not drawn)	82.0	.	.	.	.
CC1CCc2c(sc3nc(C4CC4)nc(N4CCN(C(=O)c5ccco5)CC4)c23)C1 (stereo not drawn)	/	/	.	/	/
CCN(CC)S(=O)(=O)c1ccc(OC)c(NC(=O)CSc2ccccc2)c1	89	.	.	.	.
COC(=O)C1=C(C)NC(=O)NC1c1ccccc1 (stereo not drawn)	/	/	.	/	/
COc1ccccc1CNc1n[nH]c(NCc2ccccc2OC)n1	.	.	.	.	.
CCc1cc2c(=O)n(Cc3ccco3)c(SCc3c(C)noc3C)nc2s1	90	.	.	.	51
CCOC(=O)c1cccc(NC(=O)CN2C(=O)C3C4C=CC(C4)C3C2=O)c1 (stereo not drawn)	.	.	.	.	.
C=COC(=O)CSc1snc(SCC(=O)OC)c1C#N	.	.	.	.	.
SMILES	CYP2C9 inhib	CYP2C19 activ	Cav32 inh	CYP2C9 act	CYP2C19 inh
COc1ccc(S(=O)(=O)N2Cc3ccccc3CC2C(=O)O)cc1 (stereo not drawn)	.	.	.	.	.
COc1ccc(NC(=O)COC(=O)c2ccc(Br)o2)cc1OC	.	.	.	.	.
COCc1nnc(NC(=O)CC(c2ccccc2)c2ccccc2)s1	.	.	/	.	.
c1csc(C(c2nnnn2C2CCCCC2)N2CCN(c3nc4ccccc4s3)CC2)c1 (stereo not drawn)	/	/	-3.8	/	/
Cc1cccc(-n2c(CCn3nc(C)c([N+](=O)[O-])c3C)n[nH]c2=S)c1	.	.	.	.	.
Oc1ccc(-c2n[nH]c(=S)n2Cc2ccco2)cc1	68	.	.	.	.
S=C(NC1CCCCC1)c1ccc2c(c1)OCO2	.	.	.	.	83.3
COc1cccc(N(C(=O)Cn2nnc(-c3ccc(C)o3)n2)C(C(=O)NC(C)(C)C)c2cccs2)c1 (stereo not drawn)	/	/	.	/	/
CC(C)c1ccc(NC(=O)COc2ccc(S(=O)(=O)N3CCOCC3)cc2)cc1	.	.	.	.	.
